Rows were chosen to be rich in hits. Some 2.9% of all compounds tested hit in one or more screens of this group.
Pol iota inh: inhibitors of human DNA polymerase iota; Q9UNA4; Pol iota fluorescent replication assay, 10 min; Potency, µM (highest dose often 115 µM), without a hit: top-dose activity, negative = inhibition, usual class: inhibitors; hit rate 1% among 390,000; note: potency is the fitted concentration of half-maximal effect
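Fluorescent replication assay read twice, at 0 min and 10 min after adding 50 nM (final) substrate. Enzyme (10 nM) and compounds were first incubated 15 min at room temperature; enzyme-free buffer wells were negative controls.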
POLK inh: DNA polymerase kappa (human) inhibition; Potency, µM (series often up to 107 µM), without a hit: at the top dose activity, negative = inhibition, actives largely listed as inhibitors; Q9UBT6; AID 588579; purified Pol kappa, fluorescent DNA synthesis assay, 10 min; hit rate 0.53% among 400,000; note: potency is the fitted concentration of half-maximal effect; % is set by controls: 0 for no effect and ±100 for the full control effect
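Pol kappa 10 nM + cpd, 15 min RT; start w/ substrate 50 nM final; fluorescence kinetic read, 0 and 10 min. Neg ctrl: buffer, no enzyme.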
ALOX12 inh: ALOX12 (human) lipoxygenase inhibition; P18054; purified 12hLO, xylenol orange hydroperoxide absorbance; Potency, µM (titrated, usually from 108 µM), inactives show at the top dose activity change, negative = inhibition, usual class: inhibitors; hit rate 1.1% among 580,000; note: potency is the fitted concentration of half-maximal effect; % is set by controls: 0 for no effect and ±100 for the full control effect
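Hydroperoxide product was detected by ferrous iron/xylenol orange as the 573 to 405 nm absorbance ratio. Arachidonic acid at 40 uM (final) was turned over for 30 min at room temperature by 150 nM human 12hLO, pH 7.0 Hepes buffer, after 15 min compound preincubation.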
PI5P4Ka inh: blocks human PI5P4K alpha kinase activity; P48426; PI5P4Kalpha enzyme, ADP-Glo luminescence, 60 min; stronger effect = lower value; max response, %; hit rate 1.2% among 330,000; active = max response of -50% or lower; inconclusive = between -30% and -50%; inactive = -30% or higher; note: value at the top dose of about 77 µM; % is set by controls: 0 for no effect and ±100 for the full control effect
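Controls without substrate or without enzyme flank wells where PI5P4Kalpha converts substrate using 5 microM ATP (final). Incubation lasts 60 minutes at room temperature; ADP formed is read by ADP-Glo luminescence.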
POLH inh: DNA polymerase eta (human) inhibition. Q9Y253. recombinant Pol eta, fluorescent DNA replication assay. AID 588591. hit rate 1.2% among 390,000. Potency, µM (highest dose often 114 µM), for the others: top-dose activity change, negative = inhibition, hits mostly inhibitors; note: potency is the fitted concentration of half-maximal effect; % is set by controls: 0 for no effect and ±100 for the full control effect
Target sequence (Q9Y253 whole entry, looked up): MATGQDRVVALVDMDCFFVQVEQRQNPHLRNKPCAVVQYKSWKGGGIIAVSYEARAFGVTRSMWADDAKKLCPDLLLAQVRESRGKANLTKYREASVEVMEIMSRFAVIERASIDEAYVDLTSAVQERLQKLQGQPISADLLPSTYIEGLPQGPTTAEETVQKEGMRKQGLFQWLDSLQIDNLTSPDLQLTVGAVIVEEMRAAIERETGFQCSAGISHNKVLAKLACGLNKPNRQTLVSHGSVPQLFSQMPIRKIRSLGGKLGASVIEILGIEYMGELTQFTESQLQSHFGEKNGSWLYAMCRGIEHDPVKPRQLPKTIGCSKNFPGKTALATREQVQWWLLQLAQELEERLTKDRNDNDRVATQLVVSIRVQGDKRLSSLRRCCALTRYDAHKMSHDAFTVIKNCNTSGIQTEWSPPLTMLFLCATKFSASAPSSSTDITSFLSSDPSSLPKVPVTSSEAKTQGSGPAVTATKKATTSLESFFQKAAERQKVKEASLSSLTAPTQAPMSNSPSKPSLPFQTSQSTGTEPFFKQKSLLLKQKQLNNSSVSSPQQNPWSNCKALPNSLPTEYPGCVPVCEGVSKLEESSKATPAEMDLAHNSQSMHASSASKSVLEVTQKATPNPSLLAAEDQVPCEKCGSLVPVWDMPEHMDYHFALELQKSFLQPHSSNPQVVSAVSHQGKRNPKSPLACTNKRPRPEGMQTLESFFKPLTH
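Pol eta (10 nM) was preincubated with compounds for 15 min at room temperature, after which fluorescent replication substrate (50 nM final) was added to start the reaction. Fluorescence was read kinetically at 0 and 10 min.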
Pol beta inh: inhibitors of human DNA polymerase beta; P06746; Pol beta primer extension/strand displacement, fluorescence kinetic; Potency, µM (titrated, usually from 114 µM), inactives show top-dose activity change, negative = inhibition, hits mostly inhibitors; hit rate 1.3% among 340,000; note: potency is the fitted concentration of half-maximal effect; % is set by controls: 0 for no effect and ±100 for the full control effect
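Enzyme-only controls used 10 nM Pol beta; buffer lacking enzyme served as negative control. Compound preincubated 15 min, then 50 nM substrate added; 0 and 10 min reads at room temperature.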
Numbers without * were called inactive; ? = inconclusive; . = no result shown; ! = a repeat was not active; [ ] = remark or other dose. Unless noted, calls come from the whole dose curve; as a rule, active = well fitted inhibition curve with a large enough effect; inconclusive = small, poorly fitted or top-dose-only effect, or another doubt; inactive = no such curve, though single readings can be large or run the other way.

SMILES	Pol iota inh	POLK inh	ALOX12 inh	PI5P4Ka inh	POLH inh	Pol beta inh
Oc1ccc(Br)cc1/C=N/NC(=S)NCCc1ccccc1	70%	2%	?	-25	-20%	32%
O=C(/C(Cl)=C/Nc1ccccn1)C(F)(F)F	.	.	-9%	.	.	.
Cc1cc2oc(C(=O)NCC(c3cccs3)N(C)C)cc(=O)c2cc1C (configuration not stated)	.	.	16%	.	.	.
Cc1ccc(CNC(=O)c2c[nH]n3c(=O)c(Cc4ccc(F)cc4Cl)c(C)nc23)cc1	?	?	1%	.	71µM*	50µM*
CNC(=O)c1ccc(CN(C(=O)Cn2c(C)cc3ccccc32)C2CC2)cc1	.	.	-3%	.	.	.
Nc1cc(N)nc(SCC(=O)N2CCCCC2)n1	33%	-14%	0%	-1	5%	26%
O=C(C1=C(O)C(=O)N(CCN2CCOCC2)C1c1cccs1)c1cc2ccccc2o1 (configuration not stated)	84%	-10%	7.1µM*	0	-1%	.
Cc1ccc(-n2ncc3c(NCCc4ccc(S(N)(=O)=O)cc4)ncnc32)cc1	8%	-6%[60.1 µM]	-18%	.	-9%	-6%
CC1(C)C(=O)Nc2ccccc2N1C(=O)COC(=O)c1cccnc1Cl	?	-25%	?	?	50µM*	.
O=[N+]([O-])c1cc([N+](=O)[O-])c2nonc2c1Nc1ccccc1O	50%	-7%	?	?	-16%	-2%
O=c1ccc2ccc(O)c(O)c2o1	24µM*	9.5µM*	?	.	?	14µM*
O=c1cc(CN2CCN(Cc3ccc(F)cc3)C(CCO)C2)[nH]c2ccccc12 (configuration not stated)	32%	-10%	35µM*	-3	-2%	2%
Cc1cccc(C)c1NC(=O)Cn1c(=O)n(Cc2ccc(C(=O)NCc3ccco3)cc2)c(=O)c2sccc21	45µM*	-21%	?	.	.	45µM*
Clc1ccc(CN2CC[C@H](c3nc4cc(Cl)ccc4o3)C2)cc1	.	.	22µM*	.	.	.
COCCCNc1oc(-c2cccs2)nc1S(=O)(=O)c1ccc(C)cc1	79%	-3%	-10%	7	-19%	40µM*
Cc1oc2cc3oc(=O)c(CCC(=O)NCCCC(=O)O)c(C)c3cc2c1C	?	-8%	1%	0	-15%	-1%
CN(C)C(=O)C1Cc2ccccc2CN1S(=O)(=O)c1ccc(F)cc1 (configuration not stated)	-6%	2%	10%	3	-1%	-1%
O=C(NC(=S)NC1CCCC1)c1ccccc1	18%	5%	13µM*	1	-25%	41%
CCCC(=O)Nc1ccc2nc(N3CCN(C(=O)OCC)CC3)cc(C(=O)O)c2c1	.	.	7.9µM*	.	.	.
NC(=S)n1[nH]c(-c2ccc([N+](=O)[O-])cc2)c(N=Nc2ccc(Cl)cc2)c1=O	20µM*	?	.	?	?	?
Cc1occc1C(=O)OCC(=O)c1sc2ccccc2c1C	.	.	32µM*	.	.	.
Cc1ccc2cc(CN(Cc3nnnn3C3CCCCC3)CC3CCCO3)c(=O)[nH]c2c1 (configuration not stated)	-10%	-9%	?	.	-2%	1%
O=C(Nc1sc2c(c1C(=O)O)CCCC2)c1ccc(F)cc1	28%	-7%	?	2	-19%	16%
COc1ccccc1-c1nc(C#N)c(NCc2ccc(Cl)cc2)o1	.	.	-15%	.	.	.
NC(=S)Nc1cccc2cccnc12	21%	-5%	?	2	-17%	-11%
SMILES	Pol iota inh	POLK inh	ALOX12 inh	PI5P4Ka inh	POLH inh	Pol beta inh
N#CCOc1ccc2ccccc2c1	.	.	1%	.	.	.
Cc1ccc(CNC(=O)[C@H](C)[C@H]2C[C@]2(C)[C@H](NC(=O)OCc2ccccc2)c2ccccc2)o1	?	-14%	.	-52*	-10%	-6%
Cc1oc2cc3oc(=O)c(CCC(=O)NCCC(=O)O)c(C)c3cc2c1C	3%	-4%	-12%	3	56µM*	1%
Nc1ccc2ccc(O)cc2c1	?	?	?	-19	50µM*	.
Cc1noc(C)c1-c1cc2cc(C(C)C)oc2c(NC2CCOCC2)n1	.	.	-1%[176 µM]	.	.	.
N#Cc1ccc2c(c1)OCCO2	.	.	8.9µM*	.	.	.
Cc1ccc(CN2CCN(C(=O)c3cccc4ccccc34)CC2)cc1	36%	-2%	1.3µM*	2	-7%	-1%
O=C(O)COc1ccccc1C1C2C(=O)N(c3ccccc3)C(=O)C2ON1c1ccccc1 (configuration not stated)	?	-9%	137%	?	?	?
O=C(c1ccc2c(c1)CCC2)N1C[C@H]2CC[C@@H]1CN(Cc1cscn1)C2	.	.	47%	.	.	.
COc1ccc(C2NC(=S)NC3=C2CCc2ccccc23)cc1 (configuration not stated)	.	.	40µM*	.	.	.
Cc1nc2cc(NC(=O)N3CCN(c4ccccn4)CC3)ccc2o1	-15%	8%	4%	.	-3%	17%
C=CCNc1oc(/C=C/c2cccs2)nc1C#N	.	.	18µM*	.	.	.
CC(=O)Nc1ccc(NC(=O)CSc2nnc3c4ccccc4n(C)c3n2)cc1	70%	-2%	-4%	-3	0%	?
CCOC(=O)C(=NC1CCS(=O)(=O)C1)NNc1ccc(Br)cc1 (configuration not stated)	-8%	10%	16µM*	18	-12%	38%
CCCCOCCCNC(=O)CCC(=O)NC1CCCC(C)C1C (configuration not stated)	.	.	-18%	.	.	.
CN(C)C(=S)NC(=S)Nc1ccc2ccccc2c1	11%	-14%	35µM*	17	?	.
COc1ccc(/C=C/C(=O)c2ccc(NC(=O)C34CC5CC(CC(C5)C3)C4)cc2)cc1	.	.	-29%	.	.	.
CC(=O)N1CCn2c3c(c4cc(C)ccc42)CCCC31 (configuration not stated)	34%	4%	-12%	1	-7%	21%
COc1ccc(C(=O)COC(=O)CCN2C(=O)C3CC=CCC3C2=O)c(OC)c1 (configuration not stated)	40µM*	-12%	-4%	?	?	.
Cc1ccc(NC(=O)CSC2=C(C#N)C(c3ccco3)CC(=O)N2)cc1 (configuration not stated)	6%	-14%	?	3	?	0%
CC(=O)c1ccc(NC(=O)CSc2nc(=O)[nH]nc2C)cc1	.	.	37%	.	.	.
CCOC(=O)C1CCN(c2ncnc3c2cnn3C)CC1	-7%	-5%	.	-10	-7%	79µM*
O=C1CSC(=Nc2ccc(Cl)cc2)N1Cc1ccco1	-20%	0%	85%	5	-15%	-20%
COc1ccc([C@]23Cc4cc(OC)c(OC)cc4C(O2)C2=C(CC4(CCCCC4)OC2=O)O3)cc1	.	.	.	.	.	19%[22.9 µM]
CC(C)S(=O)(=O)C1=NSC2=NC(=O)/C(=C\c3ccc(OC(=O)c4ccco4)cc3)C(=N)N21	13%	-1%	?	-76*	?	23%
CSCC(=O)N1CCC(n2nccc2NC(=O)c2ccc3c(c2)OCO3)CC1	?	79µM*	3%	7	-19%	11%
C=CCn1c(SCC(=O)NCCOC)nc2scc(-c3ccco3)c2c1=O	?	?	?	-7	18µM*	?
O=C(Nc1cccnc1)c1cc(Br)c(Br)s1	37%	1%	20µM*	5	-14%	.
CCn1nc(C)c(CNC(=O)Nc2ccc(C)cc2C)c1C	.	.	3%	.	.	.
N#Cc1c(N)n[nH]c1CCCNC(=O)c1ccc(-c2ccccc2)cc1	.	.	19%	.	.	.

Bioassay records deposited in PubChem by National Center for Advancing Translational Sciences (NCATS).
